Most compounds without a hit are left out; they make up all but 2.7% or so of the library.
GLP1R cytotox: qHTS of GLP-1 Receptor Inverse Agonists: Cytotox Screen. AID 624418, 2012. HEK293 cAMP-luciferase reporter cells, luminescence, 24 h. Potency, µM (series often up to 38.3 µM), without a hit: at the top dose activity change, negative = inhibition, actives largely listed as inhibitors. actives 0.13% (n = 410,000);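 note: loss of luciferase light is scored as toxicity; % is set by controls: 0 for no effect and ±100 for the full control effect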
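Step one: seed cells (200 cells/uL, DMEM with 10% Nu serum, 1% pen-strep). Step two: 12-hour incubation at 37 deg C. Step three: pin 23 nL compound, incubate 24 hr. Step four: add luciferase reagent, read luminescence 12 min later.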
rTrxR1 inhibitor: qHTS Assay for Inhibitors of Mammalian Selenoprotein Thioredoxin Reductase 1 (TrxR1): qHTS; recombinant rTrxR1, NADPH fluorescence consumption, selenite substrate; Potency, µM (top dose mostly 114 µM), inactives show at the highest dose activity change, negative = inhibition, hits mostly inhibitors; AID 588453, 2011; actives 1% (n = 390,000); Thioredoxin reductase 1, cytoplasmic (Rattus norvegicus), O89049; note: % is set by controls: 0 for no effect and ±100 for the full control effect; nearly all actives have a fitted effect of over 65% in size
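Rat TrxR1 (90 nM in the dispensed reagent) was pre-reduced with 400 uM NADPH for 5 min at room temperature, then incubated with compound for 15 min. After 400 uM selenite was added, NADPH fluorescence (Ex 340/Em 450 nm) was followed for 8 min.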
IDH1 R132H inh: qHTS for Inhibitors of mutant isocitrate dehydrogenase 1 (IDH1): qHTS | Isocitrate dehydrogenase [NADP] cytoplasmic (Homo sapiens), O75874 | IDH1-R132H enzyme, NADPH consumption, diaphorase/resazurin fluorescence | Potency, µM (doses to about 76.6 µM), for inactives: at the top dose activity change, negative = inhibition, hits mostly inhibitors | actives 0.093% (n = 390,000) | AID 602179, 2012; note: % is set by controls: 0 for no effect and ±100 for the full control effect; nearly all actives have a fitted effect of over 65% in size
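IDH1-R132H (0.5 ug/mL) preincubated 30 min with compound, then NADPH (0.016 mM) and alpha-KG (2 mM) added; 80 min at RT, pH 7.5. Remaining NADPH coupled via diaphorase/resazurin to fluorescence (540/590 nm); concentration-response curves normalized to no-enzyme control.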
GLP-1R inv ag: qHTS of GLP-1 Receptor Inverse Agonists (Inhibition Mode); Glucagon-like peptide 1 receptor (Homo sapiens), P43220; HEK293 GLP-1R CRE-luciferase, luminescence, 24 h; GLP-1R form is constitutively active; Potency, µM (titrated, usually from 38.3 µM), for the others: at the highest dose activity change, negative = inhibition, most hits filed as inhibitors; actives 1.6% (n = 410,000); AID 624417, 2012; note: % is set by controls: 0 for no effect and ±100 for the full control effect; nearly all actives have a fitted effect of over 55% in size
Target sequence (P43220 whole entry, looked up): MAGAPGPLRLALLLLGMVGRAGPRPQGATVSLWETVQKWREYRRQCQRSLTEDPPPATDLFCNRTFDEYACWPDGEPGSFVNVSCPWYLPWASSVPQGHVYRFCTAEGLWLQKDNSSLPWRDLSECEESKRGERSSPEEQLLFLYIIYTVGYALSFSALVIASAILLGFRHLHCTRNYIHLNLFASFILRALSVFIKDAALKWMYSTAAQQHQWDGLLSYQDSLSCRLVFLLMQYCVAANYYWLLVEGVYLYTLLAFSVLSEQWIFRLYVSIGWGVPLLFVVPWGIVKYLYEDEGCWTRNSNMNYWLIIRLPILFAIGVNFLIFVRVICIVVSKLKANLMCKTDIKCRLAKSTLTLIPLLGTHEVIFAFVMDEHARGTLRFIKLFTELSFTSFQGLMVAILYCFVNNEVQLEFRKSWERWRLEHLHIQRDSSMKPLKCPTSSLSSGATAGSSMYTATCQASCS
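Cells are plated, allowed 12 hours at 37 deg C, then treated with compounds for 24 hr before luciferase detection reagent is added and luminescence is read after 12 min at room temperature. The HEK293 line carries constitutively active GLP-1R with a cAMP-responsive reporter.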
GLP1R ag: qHTS of GLP-1 Receptor Agonists. Glucagon-like peptide 1 receptor (Homo sapiens), P43220. HEK293 GLP-1R CRE-luciferase, luminescence, 4-6 h; cells express a hypersensitive GLP-1R form. Potency, µM (series often up to 45.6 µM), for inactives: at the top dose activation, usual class: activators. actives 0.007% (n = 380,000). AID 624172, 2012; note: % of control where 0% means no effect
TrxR1 substrate: qHTS Assay for Substrates of Mammalian Selenoprotein Thioredoxin Reductase 1 (TrxR1): qHTS. Thioredoxin reductase 1, cytoplasmic (Rattus norvegicus), O89049. purified TrxR1 substrate turnover, NADPH consumption readout. Potency, µM (doses to about 114 µM), for the others: top-dose activity change, negative = substrate turnover. actives 0.01% (n = 390,000). AID 588456, 2011; note: % is set by controls: 0 for no effect and ±100 for the full control effect; nearly all actives have a fitted effect of over 50% in size
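Rat TrxR1, dispensed at 90 nM, was prereduced with 400 uM NADPH (final) for 5 min at ~22 deg C, then incubated with compound 15 min before 400 uM selenite. A first-read NADPH fluorescence drop versus no-compound background flagged substrates.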
* marks the source's active call; other numbers are inactive results; ? = inconclusive; . = no result given; [ ] = another dose, or the depositor's remark. Calls come from the whole dose curve; as a rule, active = well fitted curve in the direction sought with a large enough effect; inconclusive = small, poorly fitted or top-dose-only effect, or another doubt; inactive = no such curve, though single readings can be large; an effect the other way counts as inactive or inconclusive. Potency is the fitted concentration of half-maximal effect.

SMILES	GLP1R cytotox	rTrxR1 inhibitor	IDH1 R132H inh	GLP-1R inv ag	GLP1R ag	TrxR1 substrate
O=C(Nc1ccc2ccccc2c1)c1ccc(Cl)cc1	-5%	29%	4%	-25%	-2%	8%
Cc1ccc(C)c(NC(=O)CN2C(=O)c3cccc4cccc2c34)c1	-1%	20%	-2%	-14%	0%	18%
COC(=O)CSC1=C(C#N)C(c2ccc3c(c2)OCO3)C2=C(CCCC2=O)N1 (stereo unspecified)	11%	-13%[57.1 µM]	-2%	0%	0%	5%[57.1 µM]
COc1ccc(CCNC(=O)CCc2c(C)c3cc4c(C)c(C)oc4cc3oc2=O)cc1	-2%	3%	-8%	-15%	.	7%
CCCOc1cccc(C(=O)Nc2ccc(-c3cc4ccccc4oc3=O)c(C)c2)c1	13%	76%	30%	4µM*	.	131%
Cc1ccc(C(=O)COC(=O)CCC(=O)Nc2ccc(Oc3ccccc3)cc2)cc1	-7%	-1%	28%	3%	.	1%
Clc1nc(NCc2ccco2)c2[nH]cnc2n1	.	28%[0.0914 µM]	.	.	.	1%
C[C@H](CO)N1C[C@H](C)[C@@H](CN(C)S(=O)(=O)c2ccc(F)cc2)Oc2ccc(NC(=O)Nc3ccc(C(F)(F)F)cc3)cc2C1=O	-27%	19%	11%	?	-4%	4%
CCC(COC)NCc1cn(-c2ccc(OC)cc2)nc1-c1cccc(F)c1 (stereo unspecified)	?	4%	8%	4.5µM*	4%	12%
Cc1ccc(S(=O)(=O)c2nc(-c3ccccc3)oc2N2CCN(c3ccccc3)CC2)cc1	-11%	23%	1%	6%	.	8%
COc1ccc(CNC(=O)c2cc(=O)[nH]c3ccc(S(=O)(=O)N4CCCC4)cc23)c(OC)c1	-3%	16%[57.1 µM]	0%	4%	.	3%[57.1 µM]
Cc1nn(C)c2c1c(-c1ccccc1)cc(=O)n2CC(=O)NC(C)c1ccccc1 (stereo unspecified)	-3%	21%[57.1 µM]	7%	-2%	.	9%[57.1 µM]
CCN(CC)/[N+]([O-])=N/OCOC(=O)c1ccccc1OC(C)=O	.	14%	.	.	.	3%
CCc1ccc(-n2nc(C)c3c(C)cc(=O)n(CC(=O)N4CCCc5ccccc54)c32)cc1	9%	-11%[57.1 µM]	-7%	3%	.	-8%[57.1 µM]
O=[N+]([O-])c1cccc(/C=N/NC2=NCCCCC2)c1	4%	8%	15%	7%	-1%	2%
COc1ccc(OC)c(NC(=O)Cc2c(C(=O)O)n(C)c3ccc(C)cc23)c1	-1%	1%	17%	11%	.	-4%
S=C(NCCCCN(Cc1ccc(Cl)cc1)c1ccc(Br)cn1)NCCCc1cnc[nH]1	.	12%	.	.	-7%	-4%
COc1ccccc1NC(=O)N(Cc1ccco1)Cc1cc2cccc(C)c2[nH]c1=O	-14%	3%	7%	11µM*	1%	-2%
O=C(Cc1ccc(-c2ccccc2)cc1)NCCS(=O)(=O)N1CCN(c2ccccc2F)CC1	-10%	5%[57.1 µM]	1%	?	.	3%[57.1 µM]
CCC[C@H]1CN(c2ccc(Br)cc2)C(=O)[C@@H]1CC(=O)Nc1ccccc1	-4%	.	0%	11µM*	0%	.
COc1ccc(Cn2c(CCC(=O)NCc3cccc(Cl)c3)nc3cccnc32)cc1	3%	1%	14%	-13%	.	0%
Cc1oc2ncnc(N3CCOCC3)c2c1C(=O)NCc1ccccc1	-11%	10%	0%	-1%	.	1%
O=C(NC1CC1)c1ccc2nc(-c3ccco3)c(-c3ccco3)nc2c1	.	2.5µM*	.	.	.	-2%
Cc1ccc(C)c(OCc2cc(C(=O)N3CC[C@@H]4CCCC[C@H]4C3)no2)c1	7%	2%	1%	11µM*	2%	-3%
Cc1ccnc2ccc(N)cc12	.	13%	.	.	.	6%
SMILES	GLP1R cytotox	rTrxR1 inhibitor	IDH1 R132H inh	GLP-1R inv ag	GLP1R ag	TrxR1 substrate
Cc1cc(C)c(S(=O)(=O)NCC(c2ccc(N(C)C)cc2)N2CCc3ccccc32)c(C)c1 (stereo unspecified)	0%	13%[57.1 µM]	14%	2µM*	.	1%[57.1 µM]
O=C(Nc1nc(-c2cccs2)cs1)c1cccc(S(=O)(=O)N2CCCCCC2)c1	2%	-11%	-1%	5.6µM*	-4%	-7%
Oc1c(Cl)cc(Cl)c2c1NCCC2	?	2.2µM*	18%	?	-7%	-7%
COc1ccccc1N1CCN(C2CCCCC2NS(=O)(=O)c2ccccc2)CC1 (stereo unspecified)	0%	-3%	0%	10µM*	-5%	-12%
O=C(O)CCCN1C(=O)/C(=C/C=C/c2ccco2)SC1=S	?	35µM*	14%	-4%	0%	-23%
O=C(CSc1nc2c(sc3ccccc32)c(=O)n1CCCN1CCCC1)NCc1ccco1	?	14%[57.1 µM]	0%	10µM*	8%	4%[57.1 µM]
NC(=O)c1cc(N2C(=O)C=CC2=O)ccc1Cl	5%	1µM*	2%	0%	-13%	7%
O=C(COc1ccc(Br)cc1CNCCc1ccccc1)NCc1ccccc1	?	9%	-3%	10µM*	3%	-4%
CCOc1ccc(C(=O)NC(=S)Nc2cccnc2)cc1[N+](=O)[O-]	-3%[7.66 µM]	-43%	5%	7%[7.66 µM]	3%	-6%
CCc1ccccc1NS(=O)(=O)c1ccc2c(c1)CCCN2C(=O)C1CCC1	9%	3%[57.1 µM]	5%	?	.	-5%[57.1 µM]

Screens from PubChem BioAssay.
